PubChem BioAssay (NCI)
Compounds without any hit were thinned out: in the full panel of roughly 83,000, 20% have a hit.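 Negative percent growth values reflect cell death: -40 means 40% of the cells present at the start died, and -100 means all died.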 Unmarked numbers belong to inactive results. Activity calls are given as the source filed them. The calls were made as follows: active = growth percent below 10; inactive = the rest.

The compounds below were run on UO-31 renal (assay: NCI-60 one-dose screen, 48 h (100 = growth as untreated, 0 = no growth, -100 = all killed)). Conditions: 10 µM unless noted.

Row | Compound | growth
1 | O=[N+]([O-])c1cc(CCl)ccc1OCCBr | 80.8%
2 | O=C1COCCN1c1ccc(Nc2nc(Cl)nc(N3CCOCC3)n2)cc1 | 93.5%
3 | O=C(OCc1ccc2c(Cl)cc(Cl)c(O)c2n1)N1CCNCC1 | 15.3%
4 | Cc1ccc(S(=O)(=O)NCCCNc2nccc(-c3c(-c4cccc(F)c4)nc4occn34)n2)cc1 | 43.6%
5 | COc1cc(Cl)cc(-c2nn(C(=O)NS(=O)(=O)c3ccccc3)cc2-c2ccncc2)c1 | 70.6%
6 | Cn1cc(-c2noc(-c3cn(C)c4ncccc34)n2)c2cc(Cl)ccc21 | 78.9%
7 | CC(C)CSc1ncnc2nc[nH]c12 | 93.9%
8 | Cc1cnc([C@]23CC[C@@H](C)[C@H](C)[C@H]2C2=CC[C@@H]4[C@@]5(C)Cc6c([nH]c7ccccc67)C(C)(C)[C@@H]5CC[C@@]4(C)[C@]2(C)CC3)o1 | 39% [100 µM]
9 | CC1(C)CC[C@]2(C(=O)O)CC[C@]3(C)C(=CC[C@@H]4[C@@]5(C)C/C(=C/c6ccco6)C(=O)C(C)(C)[C@@H]5CC[C@]43C)[C@@H]2C1 | -98.1% [100 µM] (active)

The compounds below were run on ACHN renal in the same assay as above. Conditions: 10 µM unless noted.

Row | Compound | growth
10 | O=C(Nc1cccc(F)c1)c1cc(=O)[nH]c2cc(Br)ccc12 | 57%
11 | COC(=O)[C@]12CCC(C)(C)C[C@H]1C1=CC[C@@H]3[C@@]4(C)C/C(=C/c5cccnc5)C(=O)C(C)(C)[C@@H]4CC[C@@]3(C)[C@]1(C)CC2 | -61.1% [100 µM] (active)
12 | N#C/C(C(=O)c1ccccc1)=C1/C(=O)Nc2ccc(Br)cc21 | 88.7%
13 | COc1ccc(-c2cc(-c3ccc(Cl)cc3)nc(NCCCCNc3ccnc4cc(Cl)ccc34)n2)cc1 | 91.8%
14 | CCCSc1nc(N)nc2nc[nH]c12 | 96.4%
15 | CCN(CC)c1ccc2cc(NC(=O)OCCNC(=O)CCNC(=O)[C@H](CC(C)C)NC(=O)C(C)(C)NC(=O)C(C)(C)NC(=O)[C@H](CC(C)C)NC(=O)CCNC(=O)C(C)(C)NC(=O)[C@H](CC(C)C)NC(=O)CCNC(=O)[C@@](C)(CC)NC(=O)[C@H](C)NC(=O)CCNC(=O)C(C)(C)NC(=O)[C@H](C)NC(=O)[C@@H]3CCCN3C(=O)[C@@](C)(CC)NC(=O)[C@H](Cc3ccccc3)NC(=O)C3CCCN3C(=O)C(C)(C)NC(=O)C3CCCN3C(=O)C(C)(C)NC(C)=O)c(=O)oc2c1 (some centres not stated) | -85.4% (active)
16 | C=C(C)[C@@H]1CC[C@]2(C(=O)N3CCN(C)CC3)CC[C@]3(C)[C@H](CC[C@@H]4[C@@]5(C)C/C(=C/c6ccncc6)[C@H](O)C(C)(C)[C@@H]5CC[C@]43C)[C@@H]12 | -0.441% [100 µM] (active)
17 | CC[C@@](C)(NC(=O)[C@H](C)NC(=O)CCNC(=O)C(C)(C)NC(=O)[C@H](C)NC(=O)[C@@H]1CCCN1C(=O)[C@@](C)(CC)NC(=O)[C@H](Cc1ccccc1)NC(=O)C1CCCN1C(=O)C(C)(C)NC(=O)C1CCCN1C(=O)C(C)(C)NC(C)=O)C(=O)NCCC(=O)N[C@@H](CC(C)C)C(=O)NC(C)(C)C(=O)NCCC(=O)N[C@@H](CC(C)C)C(=O)NC(C)(C)C(=O)NC(C)(C)C(=O)N[C@@H](CC(C)C)C(=O)NCCC(=O)NCO (some centres not stated) | -90.1% (active)
18 | C#C[C@]1(O)CC[C@H]2[C@@H]3CC=C4c5nc(Nc6ncccn6)sc5CC[C@]4(C)[C@H]3CC[C@@]21C | 60.7%
19 | CC(C)(C)c1cc(C(=O)N2CCC(C(=O)NCCN)CC2)cc(C(C)(C)C)c1 | 108%
20 | CCOC(=O)/C(C#N)=C(\C)CCc1ccccc1 | 101%
21 | COc1ccc2c3ccnc(C(F)(F)F)c3n(CCCCN)c2c1 | 26.8%
22 | O=C(O)c1cccc(CN2CCN(c3cc4c(cc3F)c(=O)c(C(=O)O)cn4C3CC3)CC2)c1O | 103%
23 | CCN(CC)c1ccc2cc(C(Nc3ccc(Br)c(C(F)(F)F)c3)c3nnnn3C(C)(C)C)c(=O)oc2c1 (configuration not stated) | 99.1%
24 | O=C(NCCCNC(=O)OCc1ccc2c(Br)cc(Br)c(O)c2n1)OCc1ccc2c(Br)cc(Br)c(O)c2n1 | -100% (active)
25 | C[N+](C)(C)c1ncnc2[n-]cnc12 | 95.3%
26 | O=S(=O)(c1ccc(N/N=C\c2ccccc2Cl)cc1)c1ccc(N/N=C/c2ccccc2Cl)cc1 | 82.7%
27 | CCCOc1ccc(-c2nc(-c3ccc(N)cc3)cs2)cc1 | 97.1%
